Data published in PubChem BioAssay (Tox21).
“And” between values parts separate entries of the source, which are not always exact repeats. Equal entries are not always repeated. Some compounds were tested as several samples or in several runs, with calls that do not always agree. The source made the active and inactive calls. A call without a number means that no potency is given here. Unless noted, calls follow the shape of the dose curve; as a rule, active = well fitted curve in the direction sought with a large enough effect in the repeat runs; inconclusive = weak or mixed curves; inactive = no such curve, though single readings can be large; an effect the other way counts as inactive or inconclusive.

Tests used:
[1] = qHTS assay to identify small molecule antagonists of the thyroid receptor (TR) signaling pathway - cell viability counter screen (AID 743064); settings: GH3.TRE-Luc viability, CellTiter-Fluor, 24 h; series mostly up to 70.3 µM; also: nearly all actives have a fitted effect of over 50% in size; also: potency is read from the fitted curve at half-maximal effect
Summary of the method: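 Rat GH3 pituitary tumor cells stably expressing two TR response elements driving luciferase were plated, rested 4 h, then dosed with library compounds and T3 (1 nM final). After 23.5 h at 37 °C, CellTiter-Fluor was added for 30 min and fluorescence recorded.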

[2] = qHTS assay to identify small molecule antagonists of the thyroid receptor (TR) signaling pathway (AID 743065); settings: GH3.TRE-Luc, T3-stimulated luciferase inhibition, 23.5 h; series mostly up to 70.3 µM; also: nearly all actives have a fitted effect of over 55% in size; also: potency is read from the fitted curve at half-maximal effect
Summary of the method: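 Antagonism measured as loss of luciferase signal in GH3 cells stably carrying a TRE-luciferase reporter, co-treated with compound and T3 (1 nM final) for 23.5 h at 37 C. Viability was read in the same well by CellTiter-Fluor.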

[3] = system: thyroid hormone receptor (rat, GH3 cells); experiment: qHTS assay to identify small molecule agonists of the thyroid receptor (TR) signaling pathway (AID 743066; calls by dose curve); settings: GH3.TRE-Luc cells, TR agonist luciferase, 24 h; series mostly up to 83.9 µM
[4] = target: Estrogen receptor (Homo sapiens) (UniProt P03372); experiment: qHTS assay to identify small molecule antagonists of the estrogen receptor alpha (ER-alpha) signaling pathway (AID 743069; active = well fitted curve in the direction sought with a large enough effect in the signal ratio in the repeat runs, not every such curve was filed as active; inconclusive = weak or mixed curves, or effect the other way; inactive = no such curve, though single readings can be large or run the other way; the % refers to the signal ratio; also: potency is read from the fitted curve at half-maximal effect); settings: HEK293 ER-alpha-UAS-bla, beta-lactamase ratio, antagonist mode; series mostly up to 69.4 µM
Sequence of Estrogen receptor (Homo sapiens) (P03372 whole entry, looked up): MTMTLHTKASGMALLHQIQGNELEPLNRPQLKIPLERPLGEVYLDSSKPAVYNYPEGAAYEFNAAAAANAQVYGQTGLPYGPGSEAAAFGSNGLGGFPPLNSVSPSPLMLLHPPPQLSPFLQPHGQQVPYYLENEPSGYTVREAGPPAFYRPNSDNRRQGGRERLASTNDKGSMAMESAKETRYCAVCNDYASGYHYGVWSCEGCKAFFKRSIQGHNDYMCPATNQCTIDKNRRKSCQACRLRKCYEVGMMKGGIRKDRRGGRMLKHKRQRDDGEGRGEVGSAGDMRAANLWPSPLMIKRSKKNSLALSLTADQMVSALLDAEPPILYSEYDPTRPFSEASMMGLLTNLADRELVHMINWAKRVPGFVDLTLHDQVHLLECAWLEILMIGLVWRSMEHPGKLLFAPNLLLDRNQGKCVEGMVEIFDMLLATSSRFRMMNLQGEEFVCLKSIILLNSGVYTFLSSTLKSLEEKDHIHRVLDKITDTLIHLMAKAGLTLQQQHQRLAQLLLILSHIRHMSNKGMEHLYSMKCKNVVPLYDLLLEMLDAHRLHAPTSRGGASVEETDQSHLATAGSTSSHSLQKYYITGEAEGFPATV
Summary of the method: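 Antagonist mode: compounds in DMSO were co-added with 17beta-estradiol to ER-alpha-bla HEK293 cells (2% charcoal-stripped serum) and left 18 h at 37C. Reporter inhibition was measured as FRET fluorescence after 2 h LiveBLAzer substrate at room temperature.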

[5] = qHTS assay to identify small molecule antagonists of the estrogen receptor alpha (ER-alpha) signaling pathway - cell viability counter screen (AID 743074; calls by dose curve;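 also: HEK293 cells carrying ER-alpha-UAS-bla reporter stimulated with 17beta-estradiol; nearly all actives have a fitted effect of over 45% in size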); settings: ERalpha-bla HEK293 viability, CellTiter-Glo luminescence, 18 h; series mostly up to 69.4 µM
[6] = target: Estrogen receptor (Homo sapiens) (UniProt P03372); experiment: qHTS assay to identify small molecule agonists of the estrogen receptor alpha (ER-alpha) signaling pathway (AID 743075; calls by dose curve;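 also: HEK293 GripTite cells with ER-alpha and UAS-driven beta-lactamase reporter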; also: potency is read from the fitted curve at half-maximal effect); settings: HEK293 ER-alpha-UAS-bla, beta-lactamase FRET ratio, 18 h; series mostly up to 70.1 µM
[7] = target: Estrogen receptor (Homo sapiens) (UniProt P03372); experiment: qHTS assay to identify small molecule agonists of the estrogen receptor alpha (ER-alpha) signaling pathway using the BG1 cell line (AID 743079); settings: BG1Luc4E2 cells, ERE-luciferase agonist, 22 h; series mostly up to 70.3 µM; also: nearly all actives have a fitted effect of over 20% in size; also: potency is read from the fitted curve at half-maximal effect
[8] = qHTS assay to identify small molecule antagonists of the estrogen receptor alpha (ER-alpha) signaling pathway using the BG1 cell line - cell viability counter screen (AID 743081); settings: BG1Luc4E2 viability, CellTiter-Fluor, 22 h; series mostly up to 70.3 µM;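 also: compound given together with 17beta-estradiol as the ER stimulus; nearly all actives have a fitted effect of over 45% in size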
[9] = target: Aromatase (Homo sapiens) (UniProt P11511); experiment: qHTS assay to identify aromatase inhibitors (AID 743083); settings: MCF-7 aro ERE, testosterone-driven ERE luciferase, 24 h; series mostly up to 70.3 µM; also: nearly all actives have a fitted effect of over 55% in size; also: potency is read from the fitted curve at half-maximal effect
Sequence of Aromatase (Homo sapiens) (P11511 whole entry, looked up): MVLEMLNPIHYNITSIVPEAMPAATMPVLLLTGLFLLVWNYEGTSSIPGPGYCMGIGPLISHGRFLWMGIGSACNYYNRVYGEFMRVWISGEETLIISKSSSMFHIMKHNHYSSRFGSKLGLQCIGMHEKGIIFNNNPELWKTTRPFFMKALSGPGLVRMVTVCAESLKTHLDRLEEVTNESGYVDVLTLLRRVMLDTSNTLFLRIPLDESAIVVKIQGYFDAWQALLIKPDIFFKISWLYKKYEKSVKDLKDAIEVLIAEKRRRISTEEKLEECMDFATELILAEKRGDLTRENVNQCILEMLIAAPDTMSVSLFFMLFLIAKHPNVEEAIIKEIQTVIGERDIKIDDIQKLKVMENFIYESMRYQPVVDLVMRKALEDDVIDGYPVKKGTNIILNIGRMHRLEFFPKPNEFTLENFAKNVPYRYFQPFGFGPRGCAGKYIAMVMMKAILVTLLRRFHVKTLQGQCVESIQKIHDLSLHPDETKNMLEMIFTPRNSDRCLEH

[10] = qHTS assay to identify aromatase inhibitors - cell viability counter screen (AID 743084); settings: MCF-7 aro ERE viability, CellTiter-Fluor, 24 h; series mostly up to 70.3 µM;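 also: cells stimulated with testosterone during compound exposure; nearly all actives have a fitted effect of over 55% in size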; also: potency is read from the fitted curve at half-maximal effect
[11] = qHTS assay to identify small molecule that activate the aryl hydrocarbon receptor (AhR) signaling pathway - cell viability counter screen (AID 743086); settings: HepG2-AhR-luc viability, CellTiter-Fluor, 24 h; series mostly up to 70.3 µM;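 also: HepG2 liver cells carrying the AhR DRE luciferase reporter; nearly all actives have a fitted effect of over 45% in size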
Summary of the method: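 Cytotoxicity counter screen: CellTiter-Fluor signal (30 min, 37 C) in 4000 HepG2 cells/well carrying the DRE-luciferase reporter, following 24 h compound exposure at 37 C.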

[12] = target: Peroxisome proliferator-activated receptor gamma (Homo sapiens) (UniProt P37231); experiment: qHTS assay to identify small molecule agonists of the peroxisome proliferator-activated receptor gamma (PPARg) signaling pathway (AID 743094; active = well fitted activation curve with a large enough effect in the signal ratio in the repeat runs, not every such curve was filed as active; inconclusive = weak or mixed curves, or effect the other way; inactive = no such curve, though single readings can be large or run the other way; the % refers to the signal ratio); settings: HEK293H PPARg-UAS-bla, beta-lactamase FRET ratio, 17 h; series mostly up to 57 µM
Sequence of Peroxisome proliferator-activated receptor gamma (Homo sapiens) (P37231 whole entry, looked up): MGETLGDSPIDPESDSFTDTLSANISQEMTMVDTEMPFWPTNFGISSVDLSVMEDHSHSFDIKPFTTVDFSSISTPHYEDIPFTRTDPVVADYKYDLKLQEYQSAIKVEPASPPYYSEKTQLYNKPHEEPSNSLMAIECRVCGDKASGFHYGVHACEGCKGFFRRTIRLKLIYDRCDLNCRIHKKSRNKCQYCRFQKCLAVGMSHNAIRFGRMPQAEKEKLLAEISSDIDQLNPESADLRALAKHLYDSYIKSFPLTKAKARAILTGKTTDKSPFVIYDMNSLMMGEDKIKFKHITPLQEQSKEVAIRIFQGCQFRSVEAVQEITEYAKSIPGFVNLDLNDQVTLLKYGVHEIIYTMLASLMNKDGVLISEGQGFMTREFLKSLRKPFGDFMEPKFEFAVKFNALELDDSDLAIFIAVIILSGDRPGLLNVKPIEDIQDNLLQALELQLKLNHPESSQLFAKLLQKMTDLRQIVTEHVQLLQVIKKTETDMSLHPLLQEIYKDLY
Summary of the method: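 Cell-based bla reporter, HEK293H background, PPARg-driven UAS. Pre-incubation 5 h, 37C, 5% CO2. Compound 17 h, 37C. Substrate 1 h RT; fluorescence.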

[13] = target: Peroxisome proliferator-activated receptor gamma (Homo sapiens) (UniProt P37231); experiment: qHTS assay to identify small molecule antagonists of the peroxisome proliferator-activated receptor gamma (PPARg) signaling pathway (AID 743191; calls by dose curve; also: nearly all actives have a fitted effect of over 30% in size); settings: HEK293H PPARg-UAS-bla, beta-lactamase ratio, antagonist, 17 h; series mostly up to 62.6 µM
Summary of the method: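 Beta-lactamase reporter under UAS control in HEK293H PPARg-bla cells; compound treatment 17 h at 37C. Read-out: fluorescence intensity after 1 h room-temperature incubation with LiveBLAzer B/G FRET substrate.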

[14] = qHTS assay to identify small molecule antagonists of the peroxisome proliferator-activated receptor gamma (PPARg) signaling pathway - cell viability counter screen (AID 743194); settings: PPARg-bla HEK293H viability, CellTiter-Glo luminescence, 17 h, co-treated with 50 nM rosiglitazone; series mostly up to 62.6 µM; also: nearly all actives have a fitted effect of over 55% in size
Summary of the method: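 Viability was measured as CellTiter-Glo luminescence in GeneBLAzer PPARg UAS-bla HEK293H cells. These cells had been exposed 17 h at 37 C to compounds together with rosiglitazone at 50 nM final, with the beta-lactamase readout taken in the same wells.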

[15] = qHTS assay for small molecule agonists of the antioxidant response element (ARE) signaling pathway (AID 743202; active = well fitted activation curve with a large enough effect in the signal ratio in the repeat runs, not every such curve was filed as active; inconclusive = weak or mixed curves, or effect the other way; inactive = no such curve, though single readings can be large or run the other way; the % refers to the signal ratio); settings: HepG2 ARE-bla reporter, beta-lactamase FRET, 16 h; series mostly up to 73.3 µM
Summary of the method: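 After 16 hours of compound treatment at 37 C, HepG2 cells with a stably integrated ARE-driven beta-lactamase reporter were loaded 2 hours at room temperature with LiveBLAzer B/G FRET substrate and fluorescence intensity measured.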

[16] = qHTS assay for small molecule agonists of the antioxidant response element (ARE) signaling pathway - cell viability counter screen (AID 743203; calls by dose curve; also: nearly all actives have a fitted effect of over 55% in size); settings: ARE-bla HepG2 viability, CellTiter-Glo luminescence, 16 h; series mostly up to 73.3 µM
Summary of the method: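 Measured in the same wells as the beta-lactamase ARE reporter, this read-out is CellTiter-Glo luminescence from HepG2 ARE-bla cells given compounds for 16 hrs.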

[17] = qHTS assay for small molecule activators of the heat shock response signaling pathway - cell viability counter screen (AID 743209); settings: HSE-bla HeLa viability, CellTiter-Glo luminescence, 5 h; series mostly up to 62.6 µM; also: nearly all actives have a fitted effect of over 50% in size
Summary of the method: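 Same-well multiplex: after 2.5 h room-temperature incubation with LiveBLAzer B/G substrate and fluorescence reading, CellTiter-Glo reagent was added to HSE-bla HeLa cells that had received compound for 5 h at 37 C; luminescence read after 30 min.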

[18] = qHTS assay to identify small molecule antagonists of the estrogen receptor alpha (ER-alpha) signaling pathway using the BG1 cell line (AID 743080; calls by dose curve;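 also: BG1 cells stimulated with 17beta-estradiol alongside compound; nearly all actives have a fitted effect of over 25% in size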); settings: BG1Luc4E2 ERE-luciferase antagonist mode, luminescence; series mostly up to 70.3 µM
Summary of the method: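 Luciferase inhibition measured with ONE-Glo after 30 min at RT in BG1Luc4E2 cells given test compounds and 17beta-estradiol for 21.5 h at 37 C; CellTiter-Fluor viability read in the same wells beforehand.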

[19] = target: Aryl hydrocarbon receptor (Homo sapiens) (UniProt P35869); experiment: qHTS assay to identify small molecule that activate the aryl hydrocarbon receptor (AhR) signaling pathway (AID 743085); settings: HepG2 AhR-luc (HG2L7.5c1), luciferase, 24 h; series mostly up to 70.3 µM; also: nearly all actives have a fitted effect of over 15% in size; also: potency is read from the fitted curve at half-maximal effect;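 as to activation: HG2L7.5c1 human HepG2 liver cells with stably integrated DRE-driven firefly reporter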
Sequence of Aryl hydrocarbon receptor (Homo sapiens) (P35869 whole entry, looked up): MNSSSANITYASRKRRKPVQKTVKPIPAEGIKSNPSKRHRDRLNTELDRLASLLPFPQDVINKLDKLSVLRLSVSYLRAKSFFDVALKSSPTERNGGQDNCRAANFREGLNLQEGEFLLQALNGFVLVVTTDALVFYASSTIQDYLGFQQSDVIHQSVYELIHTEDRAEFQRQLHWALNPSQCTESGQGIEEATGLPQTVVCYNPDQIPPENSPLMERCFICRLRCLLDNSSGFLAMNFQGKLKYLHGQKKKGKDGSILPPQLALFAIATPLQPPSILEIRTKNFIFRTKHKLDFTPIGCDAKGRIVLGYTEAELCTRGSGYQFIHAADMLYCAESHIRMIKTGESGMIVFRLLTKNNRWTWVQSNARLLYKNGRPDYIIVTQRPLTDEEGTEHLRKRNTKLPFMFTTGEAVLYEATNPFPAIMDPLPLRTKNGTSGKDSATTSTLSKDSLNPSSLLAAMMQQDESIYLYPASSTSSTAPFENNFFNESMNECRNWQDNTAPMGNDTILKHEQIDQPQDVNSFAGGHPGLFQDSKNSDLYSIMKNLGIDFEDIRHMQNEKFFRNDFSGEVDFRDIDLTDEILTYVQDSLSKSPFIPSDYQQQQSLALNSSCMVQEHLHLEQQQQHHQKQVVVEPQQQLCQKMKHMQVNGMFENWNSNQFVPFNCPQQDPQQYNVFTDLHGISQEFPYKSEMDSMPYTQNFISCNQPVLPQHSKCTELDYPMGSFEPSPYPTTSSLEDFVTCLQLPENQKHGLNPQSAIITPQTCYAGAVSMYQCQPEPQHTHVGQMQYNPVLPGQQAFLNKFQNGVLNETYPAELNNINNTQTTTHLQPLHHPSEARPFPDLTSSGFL
Summary of the method: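 Compounds were tested in HepG2 hepatocellular carcinoma cells harbouring a stably integrated luciferase gene under control of 20 DREs. Increased reporter signal after 24 h treatment at 37C was taken as AhR activation.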

[20] = qHTS assay for small molecule activators of the heat shock response signaling pathway (AID 743210; active = well fitted activation curve with a large enough effect in the signal ratio in the repeat runs, with a control signal flat, not every such curve was filed as active; inconclusive = weak or mixed curves; the % refers to the signal ratio); settings: HeLa HSE-bla reporter, beta-lactamase ratio, 5 h; series mostly up to 62.6 µM
Summary of the method: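 Compound exposure lasted 5 h at 37 C in HeLa cells carrying a heat-shock-element-driven beta-lactamase reporter. Read-out: fluorescence intensity after 2.5 h room-temperature loading with LiveBLAzer B/G FRET substrate.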

Structure (SMILES)	Potency [1]	Potency [2]	outcome [3]	Potency [4]	outcome [5]	Potency [6]	Potency [7]	Potency [8]	Potency [9]	Potency [10]	Potency [11]	outcome [12]	outcome [13]	outcome [14]	Potency [15]	Potency [16]	outcome [17]	outcome [18]	Potency [19]	outcome [20]
CCO[Si](CCC#N)(OCC)OCC	inactive	inactive	inactive	inactive	inactive	inactive	inactive	inactive	inactive	inactive	inactive	inactive	inactive	inactive	inactive	inactive	inactive	–	–	–
Nc1ccc(Cl)c(N)c1	inactive	inactive	inactive	–	inactive	inactive	inactive	inactive	inactive	inactive	inactive	–	–	–	–	–	inactive	inactive	19.4 µM (active) and 7.7 µM (active)	inactive
O=C1CCCC1	inactive	inactive	inactive	inactive	inactive	inactive	inactive	inactive	inactive	inactive	inactive	inactive	inactive	–	–	–	inactive	–	inactive	–
CN(C)c1ccc(O)c2c1C[C@H]1C[C@H]3[C@H](N(C)C)C(=O)C(C(N)=O)=C(O)[C@@]3(O)C(=O)C1=C2O	inactive	inactive	inactive	inactive	inactive	inactive	inactive	inactive	inactive	inactive	inactive	–	–	–	inactive	–	inactive	–	inactive and 7.7 µM (active)	–
CC1(C)CC(N)CC(C)(CN)C1 (configuration not stated)	inactive	inactive	inactive	inactive	inactive	inactive	inactive	inactive	inactive	inactive	inactive	inactive	inactive	inactive	–	–	inactive	–	–	inactive
CC(=O)OC1CC(C)OC(C)O1 (configuration not stated)	inactive	inactive	inactive	–	inactive	–	–	inactive	inactive	inactive	inactive	inactive	inactive	–	inactive	inactive	inactive	–	inactive	–
CC(C)c1cccc(C(C)C)c1	inactive	inactive	inactive	inactive	inactive	inactive	inactive	inactive	inactive	inactive	inactive	inactive	inactive	inactive	–	–	inactive	–	inactive	inactive
COc1cc(OC)c(C(=O)CCCN2CCCC2)c(OC)c1	inactive	inactive	inactive	–	inactive	–	–	inactive	inactive	inactive	inactive	inactive	inactive	inactive	–	inactive	inactive	–	inactive	–
CC(C)=CCl	inactive	inactive	inactive	inactive	–	49.6 µM [inconclusive] (active) and inactive	17.4 µM (active) and inactive	inactive	inactive	inactive	inactive	–	–	–	–	inactive	inactive	inactive	inactive	inactive
CCCCOC(=O)c1ccc(N)cc1	inactive	21.1 µM (active) and 21.4 µM (active)	inactive	24.2 µM [inconclusive] (active)	inactive	inactive	23.7 µM (active) and 33.9 µM (active)	inactive	inactive	inactive	inactive	–	–	–	–	inactive	inactive	–	23.7 µM (active)	inactive
CC1(C)S[C@@H]2[C@H](NC(=O)COc3ccccc3)C(=O)N2[C@H]1C(=O)O	inactive	inactive	inactive	inactive	inactive	inactive	inactive	inactive	inactive	inactive	inactive	inactive	inactive	–	inactive	inactive	inactive	–	inactive	inactive
CN(C)CCOC(=O)COc1ccc(Cl)cc1	inactive	inactive	inactive	–	inactive	–	–	inactive	inactive	inactive	inactive	inactive	inactive	inactive	–	inactive	inactive	–	–	–
O=C1c2ccccc2CCc2ccccc21	–	inactive	inactive	–	inactive	–	–	inactive	inactive	inactive	inactive	inactive	inactive	inactive	inactive	inactive	inactive	–	inactive	inactive
NCCNCCN	inactive	inactive	inactive	–	inactive	–	–	inactive	inactive	inactive	inactive	inactive	inactive	–	–	inactive	inactive	–	inactive	inactive
COC(=O)c1cccnc1	inactive	inactive	inactive	–	inactive	–	–	inactive	inactive	inactive	inactive	inactive	inactive	–	–	inactive	inactive	–	inactive	–
CCCCCCCCCCN	inactive	inactive	inactive	–	–	–	–	inactive	inactive	inactive	inactive	–	–	inactive	inactive	inactive	inactive	–	inactive	inactive
CCOC(=O)c1ccc(N)cc1	inactive	inactive	inactive	–	inactive	–	–	inactive	inactive	inactive	inactive	inactive	inactive	inactive	–	inactive	inactive	–	–	–
Cc1ccc(C(C)C)c(O)c1	61.1 µM (active)	–	inactive	inactive	inactive	inactive	inactive	inactive	inactive and 54.5 µM (active)	inactive and 61.1 µM (active)	inactive	inactive	inactive	inactive	inactive	–	inactive	inactive	inactive	inactive
CC(C)(C#N)c1cc(Cn2cncn2)cc(C(C)(C)C#N)c1	–	–	–	–	inactive	–	–	inactive	–	inactive	inactive	inactive	inactive	–	inactive	–	inactive	–	inactive	–
